This note sets out measurements from PubChem BioAssay (NCI).

Compounds without any hit were thinned out: in the full panel of roughly 83,000, 20% have a hit.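 Activity criterion: percent growth below 10, measured after cells in 96-well plates were exposed to a single compound concentration for 48 hours.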 Values without a mark were called inactive. Activity calls are given as the source filed them.

Some test systems named below: SK-MEL-2 melanoma; EKVX NSCLC; SN12C renal; UO-31 renal; TK-10 renal; ACHN renal; CAKI-1 renal; A498 renal; CCRF-CEM leukemia; MOLT-4 leukemia; SR leukemia; RPMI-8226 leukemia; OVCAR-8 ovarian; OVCAR-5 ovarian; OVCAR-4 ovarian; SK-OV-3 ovarian; IGROV1 ovarian; OVCAR-3 ovarian; HS 578T breast; NCI/ADR-RES ovarian.
Assay in all cases: NCI-60 one-dose screen, 48 h (100 = growth as untreated, 0 = no growth, -100 = all killed)
Common to all, as to settings: 10 µM unless noted

Regarding `C=CCOC(=O)C1=C(C)N(CC)C(=O)N(CC)C1c1c(Cl)n(C)c2ccccc12` (stereo not given), the growth in the assay on SK-MEL-2 melanoma is 95.6%; with EKVX NSCLC it was 75.5%; in the assay on SN12C renal, 89%; in the assay on UO-31 renal it was 64.6%; with TK-10 renal, 94.1%; in the assay on ACHN renal it was 56.9%. The growth with CAKI-1 renal is 32.8%; in the assay with A498 renal it was 82.5%; in the assay on CCRF-CEM leukemia, -9.42% (active); in the assay with MOLT-4 leukemia, 89.3%; in the assay on SR leukemia, 90.5%; in the assay with RPMI-8226 leukemia, 59.7%. The growth with OVCAR-8 ovarian was 88%; in the assay with OVCAR-5 ovarian it was 89.1%; with OVCAR-4 ovarian it was 88.5%; in the assay with SK-OV-3 ovarian it was 103%; in the assay on IGROV1 ovarian, 90.9%; in the assay on OVCAR-3 ovarian it was 90%. Besides, the values for the growth with HS 578T breast and in the assay with NCI/ADR-RES ovarian were 89.2% and 84.2%, respectively.
As to `O=C1C(c2c(O)[nH]c3ncccc23)=Nc2ccccc21`, the growth with SK-MEL-2 melanoma was 43.4%; in the assay on EKVX NSCLC it was 30.6%; in the assay with SN12C renal it was 90.6%; in the assay on UO-31 renal, 46.2%; in the assay with TK-10 renal it was 56.4%; in the assay with ACHN renal, 51.5%. Moreover, the growth in the assay with CAKI-1 renal was 53.7%; in the assay on A498 renal, 117%; in the assay with CCRF-CEM leukemia it was 88.4%; with MOLT-4 leukemia, 85.4%; with SR leukemia, 82.5%; in the assay with RPMI-8226 leukemia, 75.4%. In addition, the growth in the assay on OVCAR-8 ovarian was 84.4%; in the assay with OVCAR-5 ovarian, 77.7%; in the assay with OVCAR-4 ovarian it was 80.4%; with SK-OV-3 ovarian, 69.6%; in the assay with IGROV1 ovarian it was -40.9% (active); in the assay on OVCAR-3 ovarian, 75.8%. In addition, the growth with HS 578T breast was 72.5%; in the assay with NCI/ADR-RES ovarian, 82.7%.
`O=C(O)/C=C/c1cn(-c2ccccc2)nc1-c1ccc(F)cc1`: the growth is 106% with SK-MEL-2 melanoma; 97.2% in the assay on EKVX NSCLC; 91.1% with SN12C renal; 60.7% with UO-31 renal; 103% in the assay with TK-10 renal; 92% in the assay with ACHN renal. The growth with CAKI-1 renal is 88.9%; in the assay on A498 renal, 76.1%; in the assay with CCRF-CEM leukemia it was 86.4%; in the assay with MOLT-4 leukemia, 109%; in the assay with SR leukemia, 104%; in the assay on RPMI-8226 leukemia, 97.4%. The growth in the assay with OVCAR-8 ovarian is 87.4%; in the assay on OVCAR-5 ovarian, 88.8%; with OVCAR-4 ovarian it was 99.1%; with SK-OV-3 ovarian, 87.8%; in the assay on IGROV1 ovarian, 91.6%; in the assay on OVCAR-3 ovarian, 96%. Besides, the results for the growth in the assay with HS 578T breast and in the assay with NCI/ADR-RES ovarian were 83.4% and 90.4%, respectively.
Regarding `COc1cc2c(c(OC)c1OC)CCC(c1cccc(C(=O)Nc3ccc([N+](=O)[O-])cc3)c1)O2` (stereo not given), the growth was 43% in the assay on SK-MEL-2 melanoma; 55.4% in the assay with EKVX NSCLC; 51.1% in the assay on SN12C renal; 29.3% in the assay with UO-31 renal; 57.8% in the assay with TK-10 renal; 40.7% in the assay with ACHN renal. Besides, the growth with CAKI-1 renal is 50.5%; with A498 renal it was 25.5%; with CCRF-CEM leukemia it was 15.1%; in the assay with MOLT-4 leukemia, 4.06% (active); with SR leukemia, 24.9%; with RPMI-8226 leukemia, 9.24% (active). Further, the growth in the assay with OVCAR-8 ovarian is 42%; with OVCAR-5 ovarian, 84.3%; in the assay with OVCAR-4 ovarian, 40.7%; in the assay with SK-OV-3 ovarian, 78.4%; with IGROV1 ovarian it was 72.2%; in the assay with OVCAR-3 ovarian it was 56.5%. The growth in the assay on HS 578T breast is 77.1%; with NCI/ADR-RES ovarian, 38.2%.
For the molecule `COc1cc(C(=O)c2c(-c3ccccc3)oc3ccccc23)cc(OC)c1O`, the growth in the assay with SK-MEL-2 melanoma was 50.9%; with EKVX NSCLC, 51.3%; in the assay with SN12C renal, 43.9%; in the assay with UO-31 renal it was 51.9%; in the assay on TK-10 renal it was 78.4%; with ACHN renal, 41.7%. Further, the growth in the assay with CAKI-1 renal is 32.7%; in the assay with A498 renal it was 1.19% (active); in the assay with CCRF-CEM leukemia it was 13.9%; with MOLT-4 leukemia, 28.6%; in the assay on SR leukemia it was 13.7%; with RPMI-8226 leukemia, 24.7%. In addition, the growth is 34.6% in the assay with OVCAR-8 ovarian; 99.8% in the assay with OVCAR-5 ovarian; 56.3% in the assay with OVCAR-4 ovarian; 51.2% with SK-OV-3 ovarian; 41.1% in the assay on IGROV1 ovarian; 2.25% (active) in the assay on OVCAR-3 ovarian. Also, the growth is -3.45% (active) in the assay on HS 578T breast and 21.8% with NCI/ADR-RES ovarian.
As for `O=C(/C=C\c1ccc(O)c(O)c1)c1ccccc1O`, the growth was 125% in the assay on SK-MEL-2 melanoma; 73.3% with EKVX NSCLC; 71.9% with SN12C renal; 49.6% in the assay on UO-31 renal; 88.7% with TK-10 renal; 78.3% in the assay with ACHN renal. Also, the growth in the assay on CAKI-1 renal was 8.01% (active); in the assay on A498 renal, 98.9%; in the assay on CCRF-CEM leukemia, 14.7%; in the assay on MOLT-4 leukemia, 49.1%; in the assay on SR leukemia, -13.3% (active); with RPMI-8226 leukemia, 5.13% (active). The growth in the assay with OVCAR-8 ovarian is 69.4%; in the assay on OVCAR-5 ovarian, 103%; in the assay on OVCAR-4 ovarian, 74.9%; in the assay on SK-OV-3 ovarian, 97%; in the assay with IGROV1 ovarian, 46.3%; in the assay on OVCAR-3 ovarian, 73.8%. The growth in the assay on HS 578T breast was 91.8%; with NCI/ADR-RES ovarian, 74.3%.
For the molecule `COc1cc(/C=N/NC(=O)c2ccc3nc(-c4ccc(Cl)cc4)[nH]c3c2)cc(OC)c1OC`, the growth in the assay with SK-MEL-2 melanoma was 83.6%; with EKVX NSCLC it was 95.8%; with SN12C renal it was 68.5%; in the assay with UO-31 renal, 88.3%; in the assay with TK-10 renal it was 77.4%; with ACHN renal, 67.4%. Moreover, the growth was 76% in the assay with CAKI-1 renal; -1.95% (active) with A498 renal; 36.6% with CCRF-CEM leukemia; 41.6% in the assay with MOLT-4 leukemia; 45.7% in the assay on SR leukemia; 19.9% with RPMI-8226 leukemia. In addition, the growth in the assay with OVCAR-8 ovarian is 60.5%; in the assay with OVCAR-5 ovarian, 172%; with OVCAR-4 ovarian it was 102%; with SK-OV-3 ovarian, 87.8%; in the assay with IGROV1 ovarian, 68.4%; in the assay with OVCAR-3 ovarian it was 61.6%. The results for the growth in the assay with HS 578T breast and with NCI/ADR-RES ovarian were 48.3% and 106%, respectively.
In the case of `C#CCOc1ccc(C2=NN(C)C3N=C(Cl)c4ncn(C)c4N23)cc1OCC#C` (stereo not given), the growth in the assay with SK-MEL-2 melanoma was 105%; with EKVX NSCLC, 102%; with SN12C renal, 97.6%; in the assay on UO-31 renal, 74.6%; in the assay with TK-10 renal, 99%; in the assay with ACHN renal, 89.6%. In addition, the growth in the assay with CAKI-1 renal was 103%; with A498 renal it was 85.4%; in the assay on CCRF-CEM leukemia, 87.4%; with MOLT-4 leukemia, 82.9%; with SR leukemia, 91%; in the assay with RPMI-8226 leukemia, 92.4%. Besides, the growth in the assay with OVCAR-8 ovarian was 93.1%; in the assay on OVCAR-5 ovarian, 82.6%; in the assay with OVCAR-4 ovarian, 102%; with SK-OV-3 ovarian, 101%; with IGROV1 ovarian, 102%; with OVCAR-3 ovarian it was 118%. In addition, the growth with HS 578T breast is 99.9%; in the assay with NCI/ADR-RES ovarian, 88.4%.
